# In paper PMC5540273 (PLoS ONE, 2017):
# Legend:
# Conditions in all cases: concentration: 1 μM, replicates: in singlicate; n = 1
# [1] = tested on: T1, ERK1
# T1 construct: gene MAPK3
# [2] = tested on: T2, ERK2
# T2 construct: gene MAPK1
# [3] = tested on: T3, ERK3
# T3 construct: gene MAPK6
# [4] = tested on: T4, ERK4
# T4 construct: gene MAPK4
# [5] = tested on: T5, ERK5
# T5 construct: gene MAPK7
# [6] = tested on: T6, ERK8
# T6 construct: gene MAPK15
# [7] = tested on: ERN1
# [8] = tested on: T7, FAK
# T7 construct: gene PTK2
# [9] = tested on: FER
# [10] = tested on: FES
# [11] = tested on: FGFR1
# [12] = tested on: FGFR2
# [13] = tested on: FGFR3
# [14] = tested on: FGFR4
# [15] = tested on: FGR
# [16] = tested on: FLT1
# [17] = tested on: FLT3-autoinhibited
# [18] = tested on: FLT3
# [19] = tested on: FLT4
# [20] = tested on: FRK
# 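Note: KINOMEscan kinase panel screen.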
Compound,%Inh [1],%Inh [2],%Inh [3],%Inh [4],%Inh [5],%Inh [6],%Inh [7],%Inh [8],%Inh [9],%Inh [10],%Inh [11],%Inh [12],%Inh [13],%Inh [14],%Inh [15],%Inh [16],%Inh [17],%Inh [18],%Inh [19],%Inh [20]
COc1ccc(Nc2nccc(NCCNC(=O)c3cc4ccccc4s3)n2)cc1 [GSK1379896],0%,0%,0%,0%,0%,0%,0%,11%,12%,0%,0%,0%,5%,9%,1%,19%,0%,0%,10%,0%
COc1cccc(-c2ccc3c(NC(=O)C4CC4)n[nH]c3n2)c1 [SB-710903],0%,0%,0%,8%,0%,11%,0%,0%,0%,0%,0%,0%,0%,9%,26%,8%,0%,0%,1%,0%
FC(F)(F)c1ccc(/C=C/c2cncnc2Nc2ccc3[nH]c(Cc4ccccc4)nc3c2)cc1 [GW709199],0%,0%,0%,9%,12%,21%,0%,21%,0%,38%,20%,0%,0%,4%,34%,12%,0%,19%,0%,10%
Cl.c1ccc(-c2ccc3c(Nc4ccc5[nH]ncc5c4)ccnc3c2)nc1 [GW440137],10%,0%,4%,34%,0%,0%,5%,0%,15%,0%,14%,0%,11%,0%,30%,62%,2%,0%,39%,0%
c1ccc(-c2n[nH]cc2Nc2ccnc3ccccc23)nc1 [GW694077],0%,0%,7%,0%,0%,25%,22%,0%,0%,0%,0%,0%,0%,0%,10%,26%,8%,12%,11%,0%
COCCOCCOc1cc2ncc3c4ccc(C#N)cc4[nH]c3c2cc1OC,9%,6%,2%,0%,0%,36%,0%,16%,0%,17%,0%,25%,18%,4%,30%,17%,90.1%,99.5%,20%,16%
C[C@@H](Oc1cc(-n2cnc3cc(-c4ccnc(NCCS(C)(=O)=O)c4)ccc32)sc1C(N)=O)c1ccccc1Cl [GSK907232],0%,0%,0%,19%,0%,76%,0%,0%,21%,0%,66%,88%,81%,22%,44%,63%,29%,98.1%,96.6%,18%
COc1cc2c(cc1OCCN1CCNCC1)ncc1c3ccc(C#N)cc3[nH]c21,0%,0%,0%,23%,15%,12%,44%,10%,0%,2%,0%,16%,21%,0%,2%,6%,95.8%,98.5%,0%,0%
NCCCC(NC(=O)c1cc(Br)c(-c2ccnc3[nH]ccc23)s1)c1ccccc1.O=C(O)C(F)(F)F.O=C(O)C(F)(F)F (stereo not drawn) [GSK1287544],12%,22%,0%,0%,0%,43%,22%,0%,0%,1%,52%,16%,30%,18%,24%,60%,6%,83%,38%,2%
